Molecules are shown by their SMILES. About 83,000 compounds went through this panel and 20% of them were active in at least one assay; those are over-represented in the sample as a whole.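 A percent growth of 40 corresponds to 60% growth inhibition; 0 means no net growth; -100 means all cells died. Active threshold: below 10.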 The source made the active and inactive calls.

This assay deals with COLO 205 colon. The assay is described as follows: NCI-60 one-dose screen, 48 h (100 = growth as untreated, 0 = no growth, -100 = all killed). Particulars: 10 µM unless noted.
Regarding `CCCOc1ccc2nc(NC(=O)OC)[nH]c2c1`, the growth is 3.31% (active). For the molecule `NS(=O)(=O)c1ccc(CN=C2NC(=O)S/C2=C\c2ccc(Br)cc2)cc1`, the growth is 106% (inactive). For `N=C(N)c1ccc(-c2ccc(-c3ccc4ccccc4c3)s2)s1`, the growth is -40.8% (active). As to `COc1cc2nc(N3CCCC3)nc(Nc3ccccc3)c2cc1OC`, the growth is -84.1% (active).

Consider `C#Cc1cccc(NC(=O)c2ccccc2NC(=O)C=C)c1`, for which the growth is 109% [8.25 µM] (inactive). For `C#CC(F)(F)[C@]1(O)CC[C@H]2[C@@H]3CCC4=CC(=O)CCC4=C3[C@@H](c3ccc(C(C)=O)cc3)C[C@@]21C`, the growth was 78.3% (inactive). The result for `Cc1ccc(NC(=O)/C=C/c2ccccc2)c(C(N)=O)c1` reads -21.2% (active); that for `CCOc1cc2ncc(C#N)c(Nc3ccc(OCc4cccc(F)c4)c(Cl)c3)c2cc1NC(=O)CC1CCSS1` (stereo not drawn), 32.2% (inactive). With `CCOC(=O)c1c(C(=O)OCC)c2cc(-c3ccn4c(C(=O)c5ccccc5)c(C(=O)OCC)c(C(=O)OCC)c4c3)ccn2c1C(=O)c1ccccc1`, the growth was 109% (inactive). With `NC(=O)c1cc(Br)ccc1NC(=O)/C=C/c1ccccc1`, the growth is -4.22% (active).

In the case of `COC(=O)[C@@H]1CCCN1C(=O)[C@@H]1CCCN1C(=O)[C@H](Cc1ccccc1)NC(=S)Nc1cc(C(F)(F)F)cc(C(F)(F)F)c1`, the growth was 82.7% (inactive). The result for `COc1ccc(-c2cc(=O)c3c(OC)c4ccoc4cc3o2)cc1` reads 102% (inactive); that for `NC(=NCCCC1(c2ccccc2)CCCC1)Nc1ccc(Cl)cc1`, -72.5% (active); that for `COC(=O)c1ccc(Cn2cnc3c(N)ncnc32)cc1`, 109% (inactive). The result for `Cc1ccc2oc(=O)cc(C3c4ccc([nH]4)C(c4cc(=O)oc5ccc(C)cc45)c4ccc([nH]4)C(c4cc(=O)oc5ccc(C)cc45)c4ccc([nH]4)C(c4cc(=O)oc5ccc(C)cc45)c4ccc3[nH]4)c2c1` (stereo not drawn) reads -80.6% (active); that for `O=C1c2cccc3cccc(c23)C(=O)N1CCCCN1CCN(CCCCOc2ccc(-c3nc4ccc(N5CCOCC5)cc4[nH]3)cc2)CC1`, 93.9% (inactive); that for `Cn1cc(-c2nonc2-c2cn(C)c3ccc(F)cc23)c2cc(F)ccc21`, 62.4% (inactive). The result for `CCOC(=O)n1cc(-c2nonc2-c2cn(C)c3ncccc23)c2cc(F)ccc21` reads 96% (inactive); that for `C=CC(COC(c1ccccc1)(c1ccccc1)c1ccccc1)N(CC)CC` (stereo not drawn), 0.413% (active).

Consider `COCCNc1ccc2c3c(cccc13)C(=O)N(CCN(C)C)C2=O`, for which the growth was 6.86% (active). With `O=C1CC(=NCC(=O)n2c(-c3ccccc3)nc3ccccc32)NN1`, the growth was 111% (inactive).

For the molecule `CC/C=C\C[C@H]1C/C=C2/C(=O)C=C[C@H]2C/C=C\CCCC(=O)O1`, the growth is 6.26% (active). For the molecule `CCOC(=O)c1sc2nc(-c3cccc(OC)c3)nc(N3CCOCC3)c2c1C`, the growth was 108% (inactive). Turning to `CC(=O)Nc1ccc(S(=O)(=O)Nc2cccc(-c3nc(-c4ccc(NC(=O)c5cccnc5)cc4Cl)no3)c2)cc1`, the growth was 21.7% (inactive). Consider `COc1nc2c(c(=O)n1C)CN(Cc1ccccc1)C=N2`, for which the growth was 107% (inactive). For the molecule `CCC(=O)c1ccc(Cl)s1`, the growth is 101% (inactive). For `O=S(=O)(Nc1ccc(I)cc1F)c1ccc(-c2cnc(C3CC3)o2)cc1`, the growth is 68.4% (inactive). As to `Cc1ccccc1COc1ccc(-c2onc(C)c2-c2ccc(Cl)cc2)cc1`, the growth was 71% (inactive).

With `O=C(/C=C/c1ccc(C(F)(F)F)cc1)Nc1ccc(C=C2c3ccccc3C(=O)c3ccccc32)cc1`, the growth was 66.5% (inactive). In the case of `COc1cccc2c1C(=O)c1c(O)c3c(c(O)c1C2=O)C[C@](O)(C(=O)CO)C[C@H]3O[C@@H]1C[C@@H](NC(=O)CCCN(C)C2(c3ccc(F)cc3)CC3CCC2C3)[C@H](O)[C@@H](C)O1` (stereo partly drawn), the growth is -76.2% (active). As to `O=C(O)c1ccc(NC(=O)c2ccc(-c3cccc([N+](=O)[O-])c3)o2)cc1`, the growth is 107% (inactive). In the case of `O=c1cc(CSc2nnc(SCc3cc(=O)oc4c3ccc3ccccc34)o2)c2ccc3ccccc3c2o1`, the growth was 106% (inactive). Turning to `O=C(COc1ccc(/C=C2\COc3ccccc3C2=O)cc1)Nc1nccs1`, the growth was 127% (inactive). Regarding `NC(=NCCCOc1ccc(Cl)cc1)Nc1ccc(Cl)cc1`, the growth was -65.6% (active). Regarding `N#CN1CC[C@H](C(=O)Nc2cc3cc(C(N)=O)ccc3cn2)C1`, the growth was -70.1% (active). Next, `N#CCCN=Nc1c(O)[nH]c2ccc(F)cc12`: 118% (inactive); `Nc1nc2ncc(CCNc3ccc(C(=O)O)cc3)nc2c(=O)[nH]1`: 105% (inactive).

As for `COc1cccc(-c2nc3sccn3c2-c2ccnc(NCCNS(=O)(=O)c3ccc(F)cc3)c2)c1`, the growth was 23.4% (inactive).

(Values after PubChem BioAssay (NCI).)
